Test results taken from paper PMC7862700, “An all-to-all approach to the identification of sequence-specific readers for epigenetic DNA modifications on cytosine”.

Tests used:
Assay in all cases: DAPPL (digital affinity profiling via proximity ligation, sequencing); 10 mM Tris-HCl pH 7.5, 50 mM NaCl, 1 mM DTT, 4% glycerol, room temperature, 30 min; GST-TFs on glutathione beads, 16-mer random dsDNA library, 0.1% formaldehyde crosslink after washing; high values mean tight binding
FLI1 = target: T1, FLI1 (Homo sapiens, UniProt Q01543 1-452); settings: protein: recombinant; tags: N-terminal GST; dsDNA, one strand shown
T1 sequence: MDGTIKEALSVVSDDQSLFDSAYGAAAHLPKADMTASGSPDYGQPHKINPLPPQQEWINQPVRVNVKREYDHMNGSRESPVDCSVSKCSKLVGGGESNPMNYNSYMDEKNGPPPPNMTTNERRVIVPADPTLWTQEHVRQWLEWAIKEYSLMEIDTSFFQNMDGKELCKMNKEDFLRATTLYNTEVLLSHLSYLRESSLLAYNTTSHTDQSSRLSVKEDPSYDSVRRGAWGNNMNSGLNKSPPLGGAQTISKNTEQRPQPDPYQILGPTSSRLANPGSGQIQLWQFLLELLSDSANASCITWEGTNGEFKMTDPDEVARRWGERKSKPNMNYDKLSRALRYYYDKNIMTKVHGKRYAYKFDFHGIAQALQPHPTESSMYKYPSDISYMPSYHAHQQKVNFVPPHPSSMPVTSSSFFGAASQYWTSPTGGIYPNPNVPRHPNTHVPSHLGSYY
Method in brief: (§1)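 A tag-only sample was pooled with DNA-barcoded human transcription factors that had been expressed in yeast as GST fusions and captured on glutathione beads. The pools were incubated for 30 min at room temperature with 200 nmole of a random double-stranded 16-mer DNA library in Tris/NaCl/DTT/glycerol buffer, then washed, crosslinked with 0.1% formaldehyde, proximity-ligated (BsaI/T4 ligase, 1 h, 37 °C), PCR-amplified and sequenced on an Illumina NextSeq500. Binding signal is each hexamer's read frequency for a factor divided by its frequency for the tag-only sample.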

ELK1 = target: T2, ELK1 (Homo sapiens, UniProt P19419 1-428); settings: protein: recombinant; tags: N-terminal GST; dsDNA, one strand shown
T2 sequence: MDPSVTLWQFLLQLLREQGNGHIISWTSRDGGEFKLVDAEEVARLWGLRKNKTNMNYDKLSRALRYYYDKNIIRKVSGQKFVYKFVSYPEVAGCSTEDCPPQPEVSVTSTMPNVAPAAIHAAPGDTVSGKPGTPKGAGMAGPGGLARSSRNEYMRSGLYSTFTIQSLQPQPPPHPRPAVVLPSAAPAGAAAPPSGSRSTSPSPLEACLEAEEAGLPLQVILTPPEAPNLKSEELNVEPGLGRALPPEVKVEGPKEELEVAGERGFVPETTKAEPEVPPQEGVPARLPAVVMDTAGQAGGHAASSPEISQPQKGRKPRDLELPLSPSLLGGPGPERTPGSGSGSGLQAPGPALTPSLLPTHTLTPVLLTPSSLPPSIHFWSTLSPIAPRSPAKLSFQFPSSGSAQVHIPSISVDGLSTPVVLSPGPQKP
Method in brief: as §1

GABPA = target: T3, GABPA (Homo sapiens, UniProt Q06546 1-454); settings: protein: recombinant; tags: N-terminal GST; dsDNA, one strand shown
T3 sequence: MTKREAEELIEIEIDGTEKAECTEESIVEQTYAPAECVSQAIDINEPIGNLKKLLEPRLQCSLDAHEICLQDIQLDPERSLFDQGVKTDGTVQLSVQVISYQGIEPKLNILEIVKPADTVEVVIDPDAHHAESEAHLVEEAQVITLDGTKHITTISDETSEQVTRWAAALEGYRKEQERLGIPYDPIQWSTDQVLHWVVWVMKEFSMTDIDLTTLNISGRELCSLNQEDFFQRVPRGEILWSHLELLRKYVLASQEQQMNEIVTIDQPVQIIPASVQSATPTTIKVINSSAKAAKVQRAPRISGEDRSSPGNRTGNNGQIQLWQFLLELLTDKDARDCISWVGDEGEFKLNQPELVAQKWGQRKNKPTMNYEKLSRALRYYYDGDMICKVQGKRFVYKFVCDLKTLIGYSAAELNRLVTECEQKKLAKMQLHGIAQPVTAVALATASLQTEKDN
Method in brief: as §1

ERG = target: T4, ERG (Homo sapiens, UniProt P11308 1-479); settings: protein: recombinant; tags: N-terminal GST; dsDNA, one strand shown
T4 sequence: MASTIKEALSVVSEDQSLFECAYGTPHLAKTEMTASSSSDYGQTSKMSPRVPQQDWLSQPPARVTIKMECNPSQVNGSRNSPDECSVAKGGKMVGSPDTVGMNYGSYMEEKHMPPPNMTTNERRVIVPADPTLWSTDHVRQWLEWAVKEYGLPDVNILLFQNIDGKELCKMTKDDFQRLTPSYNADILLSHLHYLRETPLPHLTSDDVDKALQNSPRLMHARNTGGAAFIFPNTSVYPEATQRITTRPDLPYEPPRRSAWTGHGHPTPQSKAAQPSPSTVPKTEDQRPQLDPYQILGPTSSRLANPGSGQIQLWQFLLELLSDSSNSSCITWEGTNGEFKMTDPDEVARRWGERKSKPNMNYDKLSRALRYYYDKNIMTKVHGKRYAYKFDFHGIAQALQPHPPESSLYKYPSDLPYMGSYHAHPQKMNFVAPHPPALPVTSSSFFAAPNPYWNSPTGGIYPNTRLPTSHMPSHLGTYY
Method in brief: as §1

ELF1 = ELF1 (Homo sapiens, UniProt P32519 1-619); settings: protein: recombinant; tags: N-terminal GST; dsDNA, one strand shown
Sequence of ELF1 (P32519 whole entry): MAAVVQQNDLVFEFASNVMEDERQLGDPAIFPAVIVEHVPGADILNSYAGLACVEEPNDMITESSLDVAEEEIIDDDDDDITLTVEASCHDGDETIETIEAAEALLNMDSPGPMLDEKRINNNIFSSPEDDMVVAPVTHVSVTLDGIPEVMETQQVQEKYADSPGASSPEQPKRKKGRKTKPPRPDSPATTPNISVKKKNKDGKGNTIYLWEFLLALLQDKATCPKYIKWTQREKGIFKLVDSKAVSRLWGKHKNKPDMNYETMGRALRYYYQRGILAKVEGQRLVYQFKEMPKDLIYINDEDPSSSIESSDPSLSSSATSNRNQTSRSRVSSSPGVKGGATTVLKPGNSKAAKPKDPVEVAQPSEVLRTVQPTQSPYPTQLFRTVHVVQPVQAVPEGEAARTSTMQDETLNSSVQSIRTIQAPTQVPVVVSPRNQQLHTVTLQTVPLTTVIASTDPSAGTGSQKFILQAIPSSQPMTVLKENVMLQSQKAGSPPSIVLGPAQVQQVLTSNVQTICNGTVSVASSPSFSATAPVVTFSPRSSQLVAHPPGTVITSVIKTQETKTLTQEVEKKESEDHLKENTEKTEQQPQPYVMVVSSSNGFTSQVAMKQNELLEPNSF
Method in brief: as §1

EHF = target: T5, EHF (Homo sapiens, UniProt Q9NZC4 1-300); settings: protein: recombinant; tags: N-terminal GST; dsDNA, one strand shown
T5 sequence: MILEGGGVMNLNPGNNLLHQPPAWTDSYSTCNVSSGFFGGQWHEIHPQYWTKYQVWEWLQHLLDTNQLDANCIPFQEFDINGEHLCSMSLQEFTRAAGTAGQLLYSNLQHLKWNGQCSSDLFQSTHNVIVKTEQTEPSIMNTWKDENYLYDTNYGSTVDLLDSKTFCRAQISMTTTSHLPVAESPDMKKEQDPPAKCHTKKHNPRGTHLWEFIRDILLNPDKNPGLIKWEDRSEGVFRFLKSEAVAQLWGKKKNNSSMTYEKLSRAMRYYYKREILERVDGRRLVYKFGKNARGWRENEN
Method in brief: as §1

SPIB = SPIB (Homo sapiens, UniProt Q01892 1-262); settings: protein: recombinant; tags: N-terminal GST; dsDNA, one strand shown
Sequence of SPIB (Q01892 whole entry): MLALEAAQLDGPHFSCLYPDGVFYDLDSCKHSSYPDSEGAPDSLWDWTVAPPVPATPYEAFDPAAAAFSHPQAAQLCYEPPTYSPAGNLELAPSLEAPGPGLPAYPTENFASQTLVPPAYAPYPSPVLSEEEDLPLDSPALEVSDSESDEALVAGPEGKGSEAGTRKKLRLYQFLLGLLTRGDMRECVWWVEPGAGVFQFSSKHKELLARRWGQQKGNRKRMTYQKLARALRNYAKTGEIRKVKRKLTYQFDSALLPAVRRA
Method in brief: as §1

ELK3 = target: T6, ELK3 (Homo sapiens, UniProt P41970 1-407); settings: protein: recombinant; tags: N-terminal GST; dsDNA, one strand shown
T6 sequence: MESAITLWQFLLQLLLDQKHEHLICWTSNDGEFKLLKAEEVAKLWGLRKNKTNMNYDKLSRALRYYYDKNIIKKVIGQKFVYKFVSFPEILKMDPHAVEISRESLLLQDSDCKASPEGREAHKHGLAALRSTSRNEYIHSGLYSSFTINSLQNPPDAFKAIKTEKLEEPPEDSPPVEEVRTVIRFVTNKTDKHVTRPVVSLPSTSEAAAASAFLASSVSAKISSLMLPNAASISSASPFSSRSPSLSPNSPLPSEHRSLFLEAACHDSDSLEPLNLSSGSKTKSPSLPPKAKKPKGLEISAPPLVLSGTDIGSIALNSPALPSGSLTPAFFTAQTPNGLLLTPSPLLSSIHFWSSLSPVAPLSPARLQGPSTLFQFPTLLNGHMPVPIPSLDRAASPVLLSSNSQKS
Method in brief: as §1

FEV = target: T7, FEV (Homo sapiens, UniProt Q99581 1-238); settings: protein: recombinant; tags: N-terminal GST; dsDNA, one strand shown
T7 sequence: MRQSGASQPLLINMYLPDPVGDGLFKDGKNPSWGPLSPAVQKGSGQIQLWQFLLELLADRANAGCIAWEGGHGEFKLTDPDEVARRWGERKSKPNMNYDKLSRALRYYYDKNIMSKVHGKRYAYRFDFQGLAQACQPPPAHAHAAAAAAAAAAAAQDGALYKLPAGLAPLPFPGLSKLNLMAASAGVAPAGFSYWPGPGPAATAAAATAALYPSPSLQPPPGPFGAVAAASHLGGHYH
Method in brief: as §1

ETV5 = ETV5 (Homo sapiens, UniProt P41161 1-510); settings: protein: recombinant; tags: N-terminal GST; dsDNA, one strand shown
Sequence of ETV5 (P41161 whole entry): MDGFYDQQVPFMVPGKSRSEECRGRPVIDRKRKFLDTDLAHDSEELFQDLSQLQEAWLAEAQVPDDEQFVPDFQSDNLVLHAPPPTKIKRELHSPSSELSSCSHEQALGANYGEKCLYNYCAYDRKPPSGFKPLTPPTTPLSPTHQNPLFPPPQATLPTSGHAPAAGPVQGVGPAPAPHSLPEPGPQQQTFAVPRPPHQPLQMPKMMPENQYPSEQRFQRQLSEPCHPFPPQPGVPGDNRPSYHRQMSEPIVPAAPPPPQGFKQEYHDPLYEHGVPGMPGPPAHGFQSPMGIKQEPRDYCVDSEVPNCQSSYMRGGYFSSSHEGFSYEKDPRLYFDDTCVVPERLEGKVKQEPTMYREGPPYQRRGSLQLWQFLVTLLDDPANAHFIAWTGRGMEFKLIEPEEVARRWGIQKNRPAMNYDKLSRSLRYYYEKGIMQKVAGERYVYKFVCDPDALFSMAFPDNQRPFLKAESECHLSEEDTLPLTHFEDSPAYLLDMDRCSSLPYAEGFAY
Method in brief: as §1

HSF1 = HSF1 (Homo sapiens, UniProt Q00613 1-529); settings: protein: recombinant; tags: N-terminal GST; chain copies: 3; dsDNA, one strand shown
Sequence of HSF1 (Q00613 whole entry): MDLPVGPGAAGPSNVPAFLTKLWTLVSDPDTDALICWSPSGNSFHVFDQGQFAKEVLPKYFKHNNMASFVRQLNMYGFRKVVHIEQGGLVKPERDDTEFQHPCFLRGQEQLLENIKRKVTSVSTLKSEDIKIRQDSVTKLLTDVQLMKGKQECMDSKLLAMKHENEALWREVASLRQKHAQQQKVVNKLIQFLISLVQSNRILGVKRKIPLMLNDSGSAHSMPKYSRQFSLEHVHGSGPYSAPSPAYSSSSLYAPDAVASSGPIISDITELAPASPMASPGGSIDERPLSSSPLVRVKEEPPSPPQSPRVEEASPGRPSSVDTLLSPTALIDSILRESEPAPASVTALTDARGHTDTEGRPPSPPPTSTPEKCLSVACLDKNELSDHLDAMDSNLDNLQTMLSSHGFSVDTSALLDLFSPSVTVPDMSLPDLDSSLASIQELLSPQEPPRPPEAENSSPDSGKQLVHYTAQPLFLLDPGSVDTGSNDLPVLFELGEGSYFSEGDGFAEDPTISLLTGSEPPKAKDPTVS
Method in brief: as §1

SPIC = target: T8, SPIC (Homo sapiens, UniProt Q8N5J4 1-248); settings: protein: recombinant; tags: N-terminal GST; dsDNA, one strand shown
T8 sequence: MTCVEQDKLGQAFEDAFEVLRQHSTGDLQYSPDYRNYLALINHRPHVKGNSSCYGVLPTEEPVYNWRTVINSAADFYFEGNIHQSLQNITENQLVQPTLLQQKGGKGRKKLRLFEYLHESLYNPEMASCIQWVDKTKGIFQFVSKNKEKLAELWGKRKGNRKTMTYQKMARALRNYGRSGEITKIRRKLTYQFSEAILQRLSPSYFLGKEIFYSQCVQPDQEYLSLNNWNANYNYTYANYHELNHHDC
Method in brief: as §1

ELK4 = target: T9, ELK4 (Homo sapiens, UniProt P28324-2 1-405); settings: protein: recombinant; tags: N-terminal GST; dsDNA, one strand shown
T9 sequence: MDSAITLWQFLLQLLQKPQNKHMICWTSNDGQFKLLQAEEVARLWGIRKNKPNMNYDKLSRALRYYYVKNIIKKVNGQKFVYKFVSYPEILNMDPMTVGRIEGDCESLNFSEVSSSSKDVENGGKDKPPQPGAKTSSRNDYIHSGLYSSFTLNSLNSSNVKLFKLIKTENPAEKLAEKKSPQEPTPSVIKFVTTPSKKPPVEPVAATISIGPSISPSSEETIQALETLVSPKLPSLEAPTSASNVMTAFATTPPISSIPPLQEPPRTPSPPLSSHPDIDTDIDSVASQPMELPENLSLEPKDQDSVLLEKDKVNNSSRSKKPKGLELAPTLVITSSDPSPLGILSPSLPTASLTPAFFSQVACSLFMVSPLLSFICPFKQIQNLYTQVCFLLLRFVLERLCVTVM
Method in brief: as §1

ETV2 = target: T10, ETV2 (Homo sapiens, UniProt O00321 1-342); settings: protein: recombinant; tags: N-terminal GST; dsDNA, one strand shown
T10 sequence: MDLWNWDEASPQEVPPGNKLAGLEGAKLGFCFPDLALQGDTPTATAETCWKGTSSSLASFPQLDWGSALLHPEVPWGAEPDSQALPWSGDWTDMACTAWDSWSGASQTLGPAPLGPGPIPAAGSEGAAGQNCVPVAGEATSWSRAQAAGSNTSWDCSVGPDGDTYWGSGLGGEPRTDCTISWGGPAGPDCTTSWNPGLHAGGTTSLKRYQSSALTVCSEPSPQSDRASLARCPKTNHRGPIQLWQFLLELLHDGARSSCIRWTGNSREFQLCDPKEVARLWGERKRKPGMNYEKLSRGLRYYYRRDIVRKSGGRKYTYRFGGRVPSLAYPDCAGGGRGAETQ
Method in brief: as §1

ELF3 = target: T11, ELF3 (Homo sapiens, UniProt P78545 1-371); settings: protein: recombinant; tags: N-terminal GST; dsDNA, one strand shown
T11 sequence: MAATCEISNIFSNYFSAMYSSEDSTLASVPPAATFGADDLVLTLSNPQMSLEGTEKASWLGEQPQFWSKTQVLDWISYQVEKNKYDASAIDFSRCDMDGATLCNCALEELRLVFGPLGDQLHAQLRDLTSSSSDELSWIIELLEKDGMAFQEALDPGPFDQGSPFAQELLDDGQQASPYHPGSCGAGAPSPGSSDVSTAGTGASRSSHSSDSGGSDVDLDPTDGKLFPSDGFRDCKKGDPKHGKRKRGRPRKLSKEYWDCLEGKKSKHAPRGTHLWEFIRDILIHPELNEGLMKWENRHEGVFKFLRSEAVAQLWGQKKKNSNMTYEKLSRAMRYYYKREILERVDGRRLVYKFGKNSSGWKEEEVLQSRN
Method in brief: as §1

ETV1 = ETV1 (Homo sapiens, UniProt P50549 1-477); settings: protein: recombinant; tags: N-terminal GST; dsDNA, one strand shown
Sequence of ETV1 (P50549 whole entry): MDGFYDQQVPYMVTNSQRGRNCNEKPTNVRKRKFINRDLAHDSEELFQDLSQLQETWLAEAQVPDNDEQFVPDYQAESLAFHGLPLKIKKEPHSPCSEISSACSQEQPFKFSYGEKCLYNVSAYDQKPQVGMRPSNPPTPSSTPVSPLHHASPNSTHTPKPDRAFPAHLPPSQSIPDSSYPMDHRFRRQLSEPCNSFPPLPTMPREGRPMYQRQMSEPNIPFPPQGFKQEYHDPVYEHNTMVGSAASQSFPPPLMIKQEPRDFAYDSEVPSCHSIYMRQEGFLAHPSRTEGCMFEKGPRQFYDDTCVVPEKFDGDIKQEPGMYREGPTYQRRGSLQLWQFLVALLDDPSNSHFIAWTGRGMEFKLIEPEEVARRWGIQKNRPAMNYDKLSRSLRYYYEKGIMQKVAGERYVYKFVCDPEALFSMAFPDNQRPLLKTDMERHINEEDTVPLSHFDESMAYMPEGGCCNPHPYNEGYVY
Method in brief: as §1

**Q.** How did the binding signal (FLI1) turn out when TCGCGC was run?
**A.** Its binding signal is 1.08 fold enrichment (6-mer frequency, TF over GST control).

**Q.** What about the binding signal (ELK1) of the same sequence?
**A.** The binding signal was 1.04 fold enrichment (6-mer frequency, TF over GST control).

**Q.** What about the binding signal (GABPA) of the same sequence?
**A.** The binding signal was 1.18 fold enrichment (6-mer frequency, TF over GST control).

**Q.** And the binding signal (ERG)?
**A.** Its binding signal is 1.08 fold enrichment (6-mer frequency, TF over GST control).

**Q.** And the binding signal (ELF1)?
**A.** Its binding signal is 1.07 fold enrichment (6-mer frequency, TF over GST control).

**Q.** What about the binding signal (EHF) of the same sequence?
**A.** Its binding signal is 1.13 fold enrichment (6-mer frequency, TF over GST control).

**Q.** And the binding signal (SPIB)?
**A.** Its binding signal is 1.08 fold enrichment (6-mer frequency, TF over GST control).

**Q.** What about the binding signal (ELK3) of the same sequence?
**A.** Its binding signal is 1.03 fold enrichment (6-mer frequency, TF over GST control).

**Q.** And the binding signal (FEV)?
**A.** Its binding signal is 1.03 fold enrichment (6-mer frequency, TF over GST control).

**Q.** What about the binding signal (ETV5) of the same sequence?
**A.** Its binding signal is 1.02 fold enrichment (6-mer frequency, TF over GST control).

**Q.** And the binding signal (HSF1)?
**A.** The binding signal was 1.1 fold enrichment (6-mer frequency, TF over GST control).

**Q.** What about the binding signal (SPIC) of the same sequence?
**A.** Its binding signal is 1.25 fold enrichment (6-mer frequency, TF over GST control).

**Q.** What about the binding signal (ELK4) of the same sequence?
**A.** The binding signal was 1.03 fold enrichment (6-mer frequency, TF over GST control).

**Q.** What about the binding signal (ETV2) of the same sequence?
**A.** The binding signal was 1.08 fold enrichment (6-mer frequency, TF over GST control).

**Q.** And the binding signal (ELF3)?
**A.** Its binding signal is 1.05 fold enrichment (6-mer frequency, TF over GST control).

**Q.** What about the binding signal (ETV1) of the same sequence?
**A.** The binding signal was 1.13 fold enrichment (6-mer frequency, TF over GST control).
